In the library only some 4.8% were active in any assay of this set; here they are far more common.
SMARCA2 activ: increases SMARCA2 function in MMTV reporter cells. MG213 cells, MMTV-luciferase reporter, dexamethasone, overnight. activation, % at 9.1 µM. actives 1% (n = 370,000). AID 652017; in the data active = activation above about 7.8%;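 note: 0% = vehicle wells and 100% = reference activator wells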
hcDAF-12 act: H. contortus DAF-12 activation, primary screen | activation, % at 6.8 µM | actives 1.4% (n = 370,000) | HEK293 hcDAF-12 lit1-tk-luc reporter, luminescence; 0% DMSO, 100% Δ7-dafachronic acid;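 active = activation above the mean of all tested compounds plus 3 SD, cut at about 5.5% in these data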;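 note: 100% = response to 3 µM Δ7-dafachronic acid high control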
DAX1 inh-1: DAX1 (NR0B1) inhibition, primary screen | HEK293T StAR-luciferase reporter, SF-1/DAX-1 repression relief | inhibition, % at 6.8 µM | actives 1.1% (n = 370,000) | AID 652010;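 active = inhibition above the mean over all tested compounds plus 3 SD, cut at about 3.6% in these data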;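 note: 0% = DAX-1 cells with DMSO and 100% = cells lacking DAX-1 with DMSO; higher inhibition means more luminescence from relief of DAX-1 repression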
ssDAF12 agonist: S. stercoralis DAF-12 activation, primary screen. actives 1% (n = 370,000). HEK293 ssDAF-12/GRIP1 lit1-tk-luc reporter, luminescence; % of 3 µM dafachronic acid response. AID 652126. activation, % at 6.8 µM;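 active = activation above the mean over all tested compounds plus 3 SD, cut at about 0.9% in these data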;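 note: 0% = DMSO-only wells and 100% = 3 µM delta7-dafachronic acid wells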
DAX1 inh-2: NR0B1 (DAX1) inhibition. P51843. HEK293 Gal4-DAX1 luciferase reporter, luminescence. inhibition, % at 6.75 µM. actives 0.99% (n = 340,000). AID 504766;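 active = inhibition above the mean over all tested compounds plus 3 SD, cut at about 4.2% in these data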;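 note: 0% = DAX1-transfected cells with DMSO and 100% = empty-vector control cells with DMSO; inhibition shows as a rise in luminescence from relieved DAX1 repression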
Target sequence (P51843 207-470 limits assumed): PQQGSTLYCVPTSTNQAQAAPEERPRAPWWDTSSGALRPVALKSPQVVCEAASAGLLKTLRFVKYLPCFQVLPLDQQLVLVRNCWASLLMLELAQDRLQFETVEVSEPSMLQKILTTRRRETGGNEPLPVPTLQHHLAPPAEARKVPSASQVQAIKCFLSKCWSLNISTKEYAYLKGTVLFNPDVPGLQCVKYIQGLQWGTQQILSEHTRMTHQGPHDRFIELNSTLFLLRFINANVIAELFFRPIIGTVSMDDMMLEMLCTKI
hgDAF-12 ag: activates the H. glycines DAF-12 receptor ligand-binding domain; HEK293 GAL4-hgDAF12 UAS-luciferase reporter, agonist luminescence; normalized to butyrate control; activation, % at 6.8 µM; actives 1.8% (n = 370,000); AID 687014;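 active = activation above a cutoff set at the mean of all screened compounds plus 3 SD, cut at about 10% in these data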;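 note: 0% = DMSO wells and 100% = sodium butyrate wells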
DAX1 conf: confirmation of human DAX1 (NR0B1) inhibitors | shares compounds with DAX1 inh-1 | HEK293T StAR-promoter luciferase reporter, SF-1/DAX-1 repression | actives 87% (n = 2,400) | inhibition, % at 6.8 µM;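 active = inhibition above the average of every tested compound plus 3 SD, cut at about 3.8% in these data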;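 note: 0% = DAX-1 cells with DMSO and 100% = no DAX-1 control cells with DMSO; active compounds raise luminescence by relieving repression of the StAR reporter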
Target sequence (P51843 whole entry, looked up): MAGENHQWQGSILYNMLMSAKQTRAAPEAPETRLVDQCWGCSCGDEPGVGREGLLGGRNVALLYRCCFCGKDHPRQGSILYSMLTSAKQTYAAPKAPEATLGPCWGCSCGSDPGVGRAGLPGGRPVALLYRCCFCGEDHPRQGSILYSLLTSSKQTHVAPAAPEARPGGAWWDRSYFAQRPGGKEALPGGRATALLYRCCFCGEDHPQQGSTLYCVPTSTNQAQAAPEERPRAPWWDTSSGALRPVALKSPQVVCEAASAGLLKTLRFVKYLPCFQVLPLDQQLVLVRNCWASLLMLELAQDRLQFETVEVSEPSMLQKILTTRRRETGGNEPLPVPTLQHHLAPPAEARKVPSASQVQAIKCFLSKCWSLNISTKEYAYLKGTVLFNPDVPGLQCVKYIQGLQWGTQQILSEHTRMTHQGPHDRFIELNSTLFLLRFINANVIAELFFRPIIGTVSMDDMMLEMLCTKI
SF1 AF2mut Luc: counter-screen for DAX1 inhibitors: nonselective inhibitors with SF-1 AF2 mutant. shares compounds with DAX1 inh-1. HEK293 StAR-luciferase, luminescence. inhibition, % at 6.8 µM. actives 78% (n = 2,400). AID 652136;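 active = inhibition above the mean of all tested compounds plus 3 SD, cut at about 3% in these data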;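 note: 0% = DAX-1 transfected cells with DMSO and 100% = cells without DAX-1 with DMSO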
SMARCA2 act conf: confirmation of SMARCA2 (BRM) function activators; shares compounds with SMARCA2 activ; MG213 cells, MMTV-luciferase with dexamethasone, luminescence, overnight; MG213 cells expressing E1A, Rb sequestered; DMSO wells 0%, reference activator 100%; activation, % at 9.1 µM; actives 30% (n = 3,500); AID 652260;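 active = activation above its plate's cutoff, the mean activation of tested wells plus 3 SD, cut at about 7.9% in these data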
VP16 Luc act: GAL4-VP16 reporter activation counter-screen; shares compounds with SMARCA2 activ; HEK293 GAL4-VP16 pG5luc reporter, luciferase luminescence; scaled: DMSO wells 0%, SAHA wells 100%; activation, % at 9.1 µM; actives 41% (n = 3,500); AID 686939;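 active = activation above the solvent-only control well mean plus 3 SD, averaged across control plates, cut at about 5.2% in these data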
LXRb hcDAF ctr: counter-screen for hcDAF-12 agonists: agonists of human LXR-beta | shares compounds with hcDAF-12 act | HEK293 Gal4-LXR tk-luc reporter, luminescence, 24 h; normalized: DMSO 0%, positive control 100% | activation, % at 6.8 µM | 3,400 tested, under 10 active;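 active = mean percent activation of the reporter above a cutoff set as the average over tested compounds plus their standard deviation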
hcDAF12 conf: confirmation of H. contortus DAF-12 agonists | shares compounds with hcDAF-12 act | HEK293 hcDAF-12 lit1-tk-luc reporter, luminescence; % of Δ7-dafachronic acid response | activation, % at 6.8 µM | actives 61% (n = 3,400) | AID 743032;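 active = mean activation across triplicate tests above the threshold derived from the earlier primary screen, cut at about 5.5% in these data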;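 note: 0% = DMSO only wells and 100% = 3 µM Δ7-dafachronic acid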
Starred values were filed as active, the others as inactive; / = no result shown.

SMILES	SMARCA2 activ	hcDAF-12 act	DAX1 inh-1	ssDAF12 agonist	DAX1 inh-2	hgDAF-12 ag	DAX1 conf	SF1 AF2mut Luc	SMARCA2 act conf	VP16 Luc act	others
CC(NS(=O)(=O)c1ccc(Cl)cc1)C(=O)OCC(=O)Nc1ccc(N(C)C)cc1 (centres undefined)	0.4	-0.6	-0.7	-1.7	0.9	1.3	/	/	/	/
Cc1ccc(C(=O)Nc2ccc3c(c2)nc2n3CCSC2)cc1	3.6	7.0*	4.6*	0.4	0.1	9.9	13.0*	7.5*	/	/	LXRb hcDAF ctr=1.1;hcDAF12 conf=4.1
CCN(Cc1cccs1)C(=O)CN1C(=O)NC(c2ccccc2)(c2ccccc2)C1=O	-1.7	-1.2	-0.7	-1.3	0.6	-1.7	/	/	/	/
C/C(=N/NC(=O)c1ccoc1C)c1cccs1	13.3*	4.6	7.8*	-0.2	/	8.8	12.2*	7.3*	9.2*	5.2*
COc1ccccc1-c1nc(-c2ccc(Br)o2)no1	4.0	26.3*	7.9*	4.5*	2.3	19.8*	17.3*	8.2*	/	/	LXRb hcDAF ctr=2.2;hcDAF12 conf=21.3*
COCCn1c(C)cc(C(=O)COC(=O)c2cccnc2SC)c1C	2.0	7.7*	5.8*	0.2	1.9	9.2	15.5*	5.6*	/	/	LXRb hcDAF ctr=1.6;hcDAF12 conf=9.4*
O=S1(=O)c2ccc(N3CCCC3)cc2Oc2ccccc2CN1Cc1cn(Cc2ccccc2C(F)(F)F)nn1	-6.5	-2.6	-1.3	-2.1	/	-2.0	/	/	/	/
Cc1ccc2nc(-c3ccc(F)cc3)c(Cc3cccc(F)c3)n2c1	8.6*	4.0	4.8*	-0.2	/	11.1*	4.1*	4.6*	2.8	1.4
C/C(=N\Nc1cccc2cccnc12)c1ccccc1O	2.5	24.9*	5.6*	4.2*	9.6*	24.9*	13.8*	4.3*	/	/	LXRb hcDAF ctr=2.7;hcDAF12 conf=20.3*
O=C(O)/C(=C\c1ccccc1OC(F)F)Sc1nnc(-c2ccc(F)cc2)o1	2.7	-1.6	-1.0	-2.0	0.5	1.2	/	/	/	/
Cc1ccc(-n2nc3ccc(NC(=O)C(C)C)cc3n2)cc1	4.2	9.8*	5.1*	1.0*	2.5	17.3*	15.8*	7.7*	/	/	LXRb hcDAF ctr=1.7;hcDAF12 conf=6.8*
COc1cccc(OCc2cc(/C=N/Nc3ccc(C(=O)O)cc3)ccc2OC)c1	0.2	0.9	2.5	-1.0	2.2	6.4	/	/	/	/
O=C(NCc1cccnc1)C(=O)N/N=C/c1ccc([N+](=O)[O-])cc1	-3.6	-1.2	-0.7	-1.6	1.1	-2.8	/	/	/	/
CCOC(=O)c1c(SCC(=O)Nc2nccs2)nc(C)c(C)c1C	4.2	11.2*	6.6*	0.0	0.5	5.3	4.1*	2.2	/	/	LXRb hcDAF ctr=0.4;hcDAF12 conf=2.2
OC1(c2ccc(F)cc2)CCN(Cc2nnnn2Cc2cccs2)CC1	1.5	-1.5	0.2	-1.6	0.0	-1.3	/	/	/	/
COc1cccc2sc(Nc3nc(-c4ccccn4)cs3)nc12	/	/	/	/	-3.1	/	/	/	/	/
Cc1ccc(/C=N/Nc2ccc(Cl)c(C(=O)O)c2)s1	2.1	19.1*	6.7*	4.1*	-2.1	21.6*	12.4*	9.1*	/	/	LXRb hcDAF ctr=2.0;hcDAF12 conf=11.7*
Cn1ccc2c(N3CCCCC3)cc3c(c21)C1CCC3O1 (centres undefined)	-4.9	0.7	-0.4	-1.7	/	0.0	/	/	/	/
CC(=O)Nc1ccc(CN(C)c2c(C)nc3ccc(C(=O)N4CCN(c5ccccc5)CC4)cn23)cc1	-0.1	-1.4	-1.1	-1.9	/	-1.9	/	/	/	/
CCOC(=O)CC[C@H]1CC[C@]2(CCCN(S(=O)(=O)c3ccccc3)C2)O1	0.1	-1.9	-0.4	-1.0	/	-3.5	/	/	/	/
CN(C(=O)c1ccco1)c1nc2c(s1)CCCC2	0.9	8.6*	5.1*	1.6*	0.6	12.1*	15.8*	6.4*	/	/	LXRb hcDAF ctr=1.0;hcDAF12 conf=8.3*
ClCCn1cnc2c(SCc3ccccc3)ncnc21	8.0*	1.2	7.5*	-1.3	-3.8	-1.6	-1.1	-5.9	3.7	5.2*
O=C1c2ccccc2C(=O)N1CCCc1c[nH]c2ccccc12	6.5	-0.2	0.6	-1.0	0.1	-0.2	/	/	/	/
COc1ccc(-c2nnc(N(C)C(=O)C3CCOC3)s2)cc1 (centres undefined)	6.0	0.1	0.1	-0.9	1.1	6.3	/	/	/	/
COc1cccc(-c2nc3n(n2)CCc2ccccc2-3)c1	4.1	16.5*	8.3*	2.0*	4.3*	20.2*	7.5*	4.1*	/	/	LXRb hcDAF ctr=1.3;hcDAF12 conf=16.4*
SMILES	SMARCA2 activ	hcDAF-12 act	DAX1 inh-1	ssDAF12 agonist	DAX1 inh-2	hgDAF-12 ag	DAX1 conf	SF1 AF2mut Luc	SMARCA2 act conf	VP16 Luc act	others
O=C(N/N=C/C(Br)=C\c1ccccc1)c1n[nH]c2c1CCC2	8.4*	4.6	4.7*	1.9*	-0.8	0.9	20.9*	-3.5	10.7*	21.2*
CC(=O)c1ccc2c(c1)N(Cc1ccccc1)C(=O)C(C)S2 (centres undefined)	-1.4	-0.7	-0.2	-1.2	/	1.1	/	/	/	/
CCOC(=O)C1CCN(C(=O)COC(=O)c2c(C)c(CC)nc3ccccc23)CC1	-2.8	-0.9	-2.6	-1.9	-0.5	1.7	/	/	/	/
CSc1ccccc1OCc1cc(C(=O)N2CCSCC2)no1	13.1*	5.1	5.3*	-0.6	2.3	11.6*	5.4*	3.4*	9.6*	10.4*
CCOc1ccc(OCc2cccc(C(=O)N3CCOCC3)c2)cc1	12.2*	4.8	5.8*	1.4*	-5.6	10.2	11.2*	7.7*	5.5	9.7*
N#C/C(=C\c1ccco1)c1nc2ccccc2s1	6.5	14.7*	5.1*	2.5*	4.1	16.6*	13.5*	9.1*	/	/	LXRb hcDAF ctr=1.9;hcDAF12 conf=11.4*
CCOc1ccc(S(=O)(=O)N2CC(=O)Nc3ccccc32)cc1	-2.5	-1.7	-0.5	-1.4	3.1	3.3	/	/	/	/
Cc1c(NC(=O)c2ccc(-c3ccccc3)cc2)cccc1C(=O)O	7.8	10.6*	6.6*	0.6	-5.9	27.3*	15.1*	7.7*	/	/	LXRb hcDAF ctr=1.6;hcDAF12 conf=12.9*

Screening results from PubChem BioAssay.
